The record followed here is PubChem BioAssay (NCI).

The panel holds about 79,000 compounds, 15% with a hit somewhere; the sample as a whole holds those more often. Values without a mark were called inactive. The source made the active and inactive calls. Cut-off read from the data, not from the text of the source: active = growth inhibition above about 70%; inactive = the rest.

Assay [1] can be described thus: NCI Yeast Anticancer Drug Screen. Data for the rad50 strain (AID 155).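 Note: 0% = growth of vehicle-only cultures of the same strain.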 The following applies: S. cerevisiae rad50 strain growth inhibition, hits give high values. In short, it runs like this:
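Cells are treated with compound, grown, and their growth is then scored against vehicle-only cultures of the same repair-deficient yeast strain.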

The nature of assay [2]: NCI Yeast Anticancer Drug Screen. Data for the mec2-1 strain (AID 157). Conditions: S. cerevisiae mec2-1 strain, hits give high values. In a few lines: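 mec2-1 yeast strain, carrying an alteration in DNA damage repair or cell cycle control, was exposed to compounds; growth inhibition was measured relative to vehicle-treated controls.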
Assay [3] can be described thus: NCI Yeast Anticancer Drug Screen. Data for the sgs1 mgt1 strain (AID 161).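 Note: 0% = growth of cultures given vehicle only.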 The following applies: S. cerevisiae sgs1 mgt1 strain, hits give high values. In short, it runs like this:
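Growth of a repair-deficient yeast mutant was monitored after compound treatment and expressed as inhibition relative to vehicle-treated cultures.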

The nature of assay [4]: NCI Yeast Anticancer Drug Screen. Data for the cln2 rad14 strain (AID 165).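 Note: 0% = growth equal to vehicle treated cultures.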 Conditions: S. cerevisiae cln2 rad14 strain, hits give high values. In short, it runs like this: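 Yeast carrying cln2 and rad14 alterations (cell cycle control and DNA damage repair) were exposed to compounds. Growth inhibition was measured against vehicle-treated controls.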
The nature of assay [5]: NCI Yeast Anticancer Drug Screen. Data for the bub3 strain (AID 167). Conditions: S. cerevisiae bub3 mutant strain, hits give high values. In short, it runs like this:
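Part of a panel of yeast mutants defective in DNA damage repair or cell cycle regulation. Each strain is grown with compound, and inhibition is calculated relative to solvent-treated cultures.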

The nature of assay [6]: NCI Yeast Anticancer Drug Screen. Data for the mlh1 rad18 strain (AID 175). Conditions: S. cerevisiae mlh1 rad18 strain growth inhibition, hits give high values. In short, it runs like this:
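Growth inhibition of the yeast strain was measured after compound exposure and expressed relative to vehicle-treated controls. The strain carries defined defects in DNA damage repair.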

[7] abbreviates: at 5.0 µM (retest, dose inferred, filed as 0.5).
[8] abbreviates: at 50.0 µM (retest, dose inferred, filed as 5.0).

Take `Oc1ccc2cc(Br)ccc2c1O`: the growth inhibition in assay [1] (setting [7]) is -28%; in assay [1] (setting [8]) it was 97% (active); in assay [1] (at 50.0 µM), 97.2% (active); in assay [2] (setting [7]), -11%; in assay [2] (setting [8]), 97% (active); in assay [2] (at 50.0 µM), 98.3% (active). Moreover, the growth inhibition in assay [3] (setting [7]) was 10%; in assay [3] (setting [8]), 98% (active); in assay [3] (at 50.0 µM) it was 97.5% (active); in assay [4] (setting [7]) it was -24%; in assay [4] (setting [8]), 97% (active); in assay [4] (at 50.0 µM) it was 97% (active). The growth inhibition in assay [5] (setting [7]) was -5%; in assay [5] (setting [8]) it was 98% (active); in assay [5] (at 50.0 µM), 98% (active); in assay [6] (setting [7]), -7%; in assay [6] (setting [8]), 97% (active); in assay [6] (at 50.0 µM), 98.2% (active).
As to `O=C1C/C(=C\c2ccccc2)C(=O)c2ccccc2N1`, the growth inhibition in assay [1] (setting [7]) is 0%; in assay [1] (setting [8]), 20%; in assay [1] (at 50.0 µM), 57.8%; in assay [2] (setting [7]) it was -3%; in assay [2] (setting [8]), 16%; in assay [2] (at 50.0 µM), 41.8%. The growth inhibition is -9% in assay [3] (setting [7]); 27% in assay [3] (setting [8]); 76% (active) in assay [3] (at 50.0 µM); 1% in assay [4] (setting [7]); 6% in assay [4] (setting [8]); 33.6% in assay [4] (at 50.0 µM). For the same compound, the growth inhibition in assay [5] (setting [7]) was -23%; in assay [5] (setting [8]), 19%; in assay [5] (at 50.0 µM), 67%; in assay [6] (setting [7]), -18%; in assay [6] (setting [8]) it was 18%; in assay [6] (at 50.0 µM), 60.5%.
`COc1ccccc1NC(=O)/C(=C/c1ccccc1)C(C)=O`: the growth inhibition in assay [1] (setting [7]) is -1%; in assay [1] (setting [8]), 12%; in assay [1] (at 50.0 µM), 48.6%; in assay [2] (setting [7]), -2%; in assay [2] (setting [8]), -2%; in assay [2] (at 50.0 µM), -3.05%. For the same compound, the growth inhibition in assay [3] (setting [7]) was 11%; in assay [3] (setting [8]), 12%; in assay [3] (at 50.0 µM), 16.7%; in assay [4] (setting [7]) it was 1%; in assay [4] (setting [8]) it was 21%; in assay [4] (at 50.0 µM), 49.1%. Further, the growth inhibition in assay [5] (setting [7]) was -2%; in assay [5] (setting [8]) it was 25%; in assay [5] (at 50.0 µM), -4.75%; in assay [6] (setting [7]) it was 3%; in assay [6] (setting [8]), 26%; in assay [6] (at 50.0 µM) it was 66.5%.
Turning to `CCOc1ccccc1NC1=C(Cl)C(=O)c2ccccc2C1=O`, the growth inhibition in assay [1] (setting [7]) is 99% (active); in assay [1] (setting [8]), 97% (active); in assay [1] (at 50.0 µM), 23.9%; in assay [2] (setting [7]) it was 99% (active); in assay [2] (setting [8]), 98% (active); in assay [2] (at 50.0 µM), 97.9% (active). The growth inhibition in assay [3] (setting [7]) was 100% (active); in assay [3] (setting [8]) it was 98% (active); in assay [3] (at 50.0 µM) it was 98% (active); in assay [4] (setting [7]) it was 99% (active); in assay [4] (setting [8]), 98% (active); in assay [4] (at 50.0 µM), 97% (active). Moreover, the growth inhibition is 99% (active) in assay [5] (setting [7]); 97% (active) in assay [5] (setting [8]); 97.8% (active) in assay [5] (at 50.0 µM); 99% (active) in assay [6] (setting [7]); 97% (active) in assay [6] (setting [8]); 96.1% (active) in assay [6] (at 50.0 µM).
With `CC(=O)Oc1cc(OC(C)=O)c2cc(Br)ccc2c1OC(C)=O`, the growth inhibition in assay [1] (setting [7]) was -5%; in assay [1] (setting [8]), 63%; in assay [1] (at 50.0 µM), 87.5% (active); in assay [2] (setting [7]) it was 3%; in assay [2] (setting [8]), 47%; in assay [2] (at 50.0 µM) it was 72.8% (active). The growth inhibition in assay [3] (setting [7]) is -19%; in assay [3] (setting [8]), 67%; in assay [3] (at 50.0 µM) it was 62.8%; in assay [4] (setting [7]) it was 0%; in assay [4] (setting [8]), 37%; in assay [4] (at 50.0 µM) it was 70.2% (active). The growth inhibition is 0% in assay [5] (setting [7]); 65% in assay [5] (setting [8]); 94.1% (active) in assay [5] (at 50.0 µM); 5% in assay [6] (setting [7]); 69% in assay [6] (setting [8]); 90.7% (active) in assay [6] (at 50.0 µM).
On to `O=c1c2c3ccccc3[nH]c2c2cccc3c2n1CCC3`, for which the growth inhibition was 4% in assay [1] (setting [7]); 92% (active) in assay [1] (setting [8]); 88.7% (active) in assay [1] (at 50.0 µM); 5% in assay [2] (setting [7]); 88% (active) in assay [2] (setting [8]); 90% (active) in assay [2] (at 50.0 µM). For the same compound, the growth inhibition in assay [3] (setting [7]) was 13%; in assay [3] (setting [8]), 89% (active); in assay [3] (at 50.0 µM) it was 88.2% (active); in assay [4] (setting [7]), -1%; in assay [4] (setting [8]), 69%; in assay [4] (at 50.0 µM) it was 83.5% (active). In addition, the growth inhibition in assay [5] (setting [7]) is 11%; in assay [5] (setting [8]), 96% (active); in assay [5] (at 50.0 µM) it was 89.3% (active); in assay [6] (setting [7]), 13%; in assay [6] (setting [8]), 94% (active); in assay [6] (at 50.0 µM), 88.8% (active).
`NC1NCCC(=O)N1CCc1c[nH]c2ccccc12` (stereo not given): the growth inhibition was -18% in assay [1] (setting [7]); 99% (active) in assay [1] (setting [8]); 65.9% in assay [1] (at 50.0 µM); 7% in assay [2] (setting [7]); 100% (active) in assay [2] (setting [8]); 54.9% in assay [2] (at 50.0 µM). In addition, the growth inhibition is -22% in assay [3] (setting [7]); 99% (active) in assay [3] (setting [8]); 54.4% in assay [3] (at 50.0 µM); 31% in assay [4] (setting [7]); 99% (active) in assay [4] (setting [8]); 22.3% in assay [4] (at 50.0 µM). Besides, the growth inhibition is -26% in assay [5] (setting [7]); 100% (active) in assay [5] (setting [8]); 74.5% (active) in assay [5] (at 50.0 µM); -12% in assay [6] (setting [7]); 100% (active) in assay [6] (setting [8]); 53.6% in assay [6] (at 50.0 µM).
For the compound `Nc1ncc2ccccc2c1-c1ccc(NC(=O)CCCl)cc1`, the growth inhibition in assay [1] (setting [7]) is -1%; in assay [1] (setting [8]) it was 36%; in assay [1] (at 50.0 µM), 70% (active); in assay [2] (setting [7]), -3%; in assay [2] (setting [8]), 40%; in assay [2] (at 50.0 µM), 14.8%. The growth inhibition in assay [3] (setting [7]) was -2%; in assay [3] (setting [8]), 39%; in assay [3] (at 50.0 µM), 31.6%; in assay [4] (setting [7]), -1%; in assay [4] (setting [8]), 23%; in assay [4] (at 50.0 µM), -4.85%. For the same compound, the growth inhibition in assay [5] (setting [7]) was 6%; in assay [5] (setting [8]), 59%; in assay [5] (at 50.0 µM) it was 21.6%; in assay [6] (setting [7]) it was -2%; in assay [6] (setting [8]), 55%; in assay [6] (at 50.0 µM), 45%.
For `CCCCCCCCCCSC(=NCC)NCC`, the growth inhibition in assay [1] (setting [7]) was 2%; in assay [1] (setting [8]), 99% (active); in assay [1] (at 50.0 µM), 66.9%; in assay [2] (setting [7]) it was 4%; in assay [2] (setting [8]) it was 99% (active); in assay [2] (at 50.0 µM), 49.9%. The growth inhibition in assay [3] (setting [7]) was 51%; in assay [3] (setting [8]), 99% (active); in assay [3] (at 50.0 µM) it was 46.7%; in assay [4] (setting [7]), -6%; in assay [4] (setting [8]), 99% (active); in assay [4] (at 50.0 µM), 77.3% (active). The growth inhibition in assay [5] (setting [7]) was 27%; in assay [5] (setting [8]), 99% (active); in assay [5] (at 50.0 µM), 59%; in assay [6] (setting [7]), 0%; in assay [6] (setting [8]) it was 99% (active); in assay [6] (at 50.0 µM), 99.5% (active).
`COc1ccc(/C=C2\C(=O)N(C)C(=O)c3cc(OC)c(OC)cc32)cc1OC`: the growth inhibition in assay [1] (setting [7]) is 1%; in assay [1] (setting [8]) it was 12%; in assay [1] (at 50.0 µM), 61.4%; in assay [2] (setting [7]) it was 0%; in assay [2] (setting [8]) it was 16%; in assay [2] (at 50.0 µM) it was 47.5%. The growth inhibition in assay [3] (setting [7]) was -3%; in assay [3] (setting [8]), -4%; in assay [3] (at 50.0 µM) it was 62.9%; in assay [4] (setting [7]), 0%; in assay [4] (setting [8]) it was 19%; in assay [4] (at 50.0 µM), 46.6%. Besides, the growth inhibition in assay [5] (setting [7]) is 5%; in assay [5] (setting [8]), 32%; in assay [5] (at 50.0 µM) it was 39.5%; in assay [6] (setting [7]) it was 2%; in assay [6] (setting [8]) it was 19%; in assay [6] (at 50.0 µM), 65%.
